The list is not random: actives were taken first. Their share in the collection is about 4%.
CF NFkB inh: inhibitors of cystic fibrosis induced NF-kB; KKLEB NF-kB-GFP reporter, PAF-induced, GFP fluorescence overnight; inhibition, % at 5 µM; hit rate 0.86% among 360,000;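 active = at least 50% inhibition at 5 µM, scaled per plate between neutral and stimulator controls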;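 also: PAF is a Pseudomonas aeruginosa culture filtrate used as stimulus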
Peg3 prom inh: Peg3 promoter activity inhibition; inhibition, % at 20 µM; HeLa PEG-Prom luciferase reporter, luminescence, overnight; hit rate 1.7% among 360,000;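 active = inhibition of at least 50% at 20 µM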
TWEAK-Fn14 inh: inhibitors of TWEAK-Fn14 interaction signaling. TWEAK-stimulated Fn14 reporter cells, luciferase luminescence, 8 h. inhibition, % at 10 µM. hit rate 2% among 360,000; in the data active = inhibition above about 50%
KKLEB cytotox: reduces viability of KKLEB cystic fibrosis airway cells; KKLEB CF airway cells viability, ATPlite luminescence, overnight; active compounds read low; cells stimulated with P. aeruginosa culture filtrate; activity change (cytotoxicity), % at 5 µM; hit rate 0.36% among 360,000; AID 602141;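 active = corrected activity change at or below -50% at 5 µM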
TROY NFkB inh: blocks TROY-dependent signaling in reporter cells. Q293 LMP1-TROYcd NF-kB luciferase reporter, 4 h. inhibition, % at 10 µM. hit rate 0.98% among 360,000. AID 1347056;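 active = compounds whose plate-normalised and pattern-corrected inhibition of the luciferase reporter signal at the single screening dose is 50% or more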
HIF-2a block: HIF-2a inhibition. hit rate 0.72% among 360,000. inhibition, % at 18.8 µM. AID 624352. 786-0 RCC cells HIF-2a reporter, luciferase luminescence, overnight;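 active = inhibition of the luminescence signal of 40% or more relative to plate controls, in a single-dose primary screen at 18.75 µM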
A number is an active result.

Results for C#CCn1c(=NC(=O)c2cc(-c3cccs3)nc3ccccc23)sc2cc(S(N)(=O)=O)ccc21 ?
CF NFkB inh: inactive; Peg3 prom inh: inactive; TWEAK-Fn14 inh: inactive; KKLEB cytotox: -56; TROY NFkB inh: inactive; HIF-2a block: inactive

Results for Cc1ccc(Cn2ncc3c(N4CCN(Cc5ccc(Cl)cc5)CC4)ncnc32)cc1 ?
CF NFkB inh: inactive; Peg3 prom inh: inactive; TWEAK-Fn14 inh: 56.1; KKLEB cytotox: inactive; TROY NFkB inh: inactive; HIF-2a block: inactive

How did O=C(Nc1ccc2oc(-c3ccccc3F)nc2c1)c1ccc([N+](=O)[O-])o1 do in these assays?
CF NFkB inh: inactive; Peg3 prom inh: inactive; TWEAK-Fn14 inh: inactive; KKLEB cytotox: inactive; TROY NFkB inh: inactive; HIF-2a block: inactive

Results for Cn1c(=S)c2[nH]c(SCc3cccnc3)nc2n(C)c1=O ?
CF NFkB inh: inactive; Peg3 prom inh: inactive; TWEAK-Fn14 inh: inactive; KKLEB cytotox: inactive; TROY NFkB inh: inactive; HIF-2a block: inactive

What do the screens show for `CCOc1ncccc1C(=O)NNC(=O)c1cccc(S(=O)(=O)N2CCOCC2)c1`?
CF NFkB inh: inactive; Peg3 prom inh: inactive; TWEAK-Fn14 inh: 97; KKLEB cytotox: inactive; TROY NFkB inh: inactive; HIF-2a block: inactive

How did Cc1c(C)c2ccc(OCC(=O)NCc3ccccn3)cc2oc1=O do in these assays?
CF NFkB inh: inactive; Peg3 prom inh: inactive; TWEAK-Fn14 inh: inactive; KKLEB cytotox: inactive; TROY NFkB inh: inactive; HIF-2a block: inactive

Results for CC(C)C[C@H]1CN([C@@H](CC(C)C)CN2CCCC2CN2C(=S)NC[C@@H]2Cc2ccc(O)cc2)C(=S)N1CC1CCCCC1 (some centres not stated) ?
CF NFkB inh: inactive; Peg3 prom inh: 71.6; TWEAK-Fn14 inh: inactive; KKLEB cytotox: inactive; TROY NFkB inh: inactive; HIF-2a block: inactive

How did CN(C)c1cc(O)c(C(=S)Nc2ccccc2)c(N(C)C)c1 do in these assays?
CF NFkB inh: inactive; Peg3 prom inh: inactive; TWEAK-Fn14 inh: inactive; KKLEB cytotox: inactive; TROY NFkB inh: inactive; HIF-2a block: inactive

What do the screens show for `COC(=O)CCN1CCc2cc(N=Nc3ccc([N+](=O)[O-])cc3)ccc21`?
CF NFkB inh: inactive; Peg3 prom inh: inactive; TWEAK-Fn14 inh: inactive; KKLEB cytotox: inactive; TROY NFkB inh: 53; HIF-2a block: inactive

How did Cc1ccccc1NCC(=O)N/N=C/C(Br)=C/c1ccccc1 do in these assays?
CF NFkB inh: inactive; Peg3 prom inh: inactive; TWEAK-Fn14 inh: 58; KKLEB cytotox: inactive; TROY NFkB inh: inactive; HIF-2a block: inactive

What do the screens show for `Nc1cc(=O)[nH]c(SCCSc2cc(Cl)ccc2Cl)n1`?
CF NFkB inh: inactive; Peg3 prom inh: 53.9; TWEAK-Fn14 inh: inactive; KKLEB cytotox: inactive; TROY NFkB inh: inactive; HIF-2a block: inactive

Results for CCn1cc(C(=O)NC(C)C)c(=O)c2cc(F)c(N3CCN(C(=O)c4ccco4)CC3)cc21 ?
CF NFkB inh: inactive; Peg3 prom inh: inactive; TWEAK-Fn14 inh: inactive; KKLEB cytotox: inactive; TROY NFkB inh: inactive; HIF-2a block: inactive

How did COc1ccc(OC)c(/C=C/C(=O)c2ccc3c(c2)OCCO3)c1 do in these assays?
CF NFkB inh: inactive; Peg3 prom inh: inactive; TWEAK-Fn14 inh: inactive; KKLEB cytotox: inactive; TROY NFkB inh: inactive; HIF-2a block: inactive

How did Cc1cccc(C)c1NC(=O)Nc1ccc2c(c1)OCO2 do in these assays?
CF NFkB inh: inactive; Peg3 prom inh: inactive; TWEAK-Fn14 inh: inactive; KKLEB cytotox: inactive; TROY NFkB inh: inactive; HIF-2a block: inactive

Results for CC(C)c1nnc(NC(=O)CCC(=O)NC2CCCc3ccccc32)s1 (configuration not stated) ?
CF NFkB inh: inactive; Peg3 prom inh: inactive; TWEAK-Fn14 inh: inactive; KKLEB cytotox: inactive; TROY NFkB inh: inactive; HIF-2a block: inactive

What do the screens show for `CN(C)CCCNC(=O)C[C@H]1C[C@H](C(=O)N2CCCCC2)[C@@]2(C)c3[nH]c4ccc(Cl)cc4c3CCN2C1=O`?
CF NFkB inh: inactive; Peg3 prom inh: inactive; TWEAK-Fn14 inh: inactive; KKLEB cytotox: inactive; TROY NFkB inh: inactive; HIF-2a block: inactive

Results for O=C(CSc1nccc(=O)[nH]1)Nc1cccc2ccccc12 ?
CF NFkB inh: inactive; Peg3 prom inh: inactive; TWEAK-Fn14 inh: 50; KKLEB cytotox: inactive; TROY NFkB inh: inactive; HIF-2a block: inactive

What do the screens show for `CC(=O)N(c1ccc2oc(=O)sc2c1)S(=O)(=O)c1ccccc1`?
CF NFkB inh: inactive; Peg3 prom inh: inactive; TWEAK-Fn14 inh: inactive; KKLEB cytotox: inactive; TROY NFkB inh: inactive; HIF-2a block: inactive

What do the screens show for `O=C(c1cccc(N2CCCC2=O)c1)N1CCN(c2ccccc2)CC1`?
CF NFkB inh: inactive; Peg3 prom inh: inactive; TWEAK-Fn14 inh: inactive; KKLEB cytotox: inactive; TROY NFkB inh: 76; HIF-2a block: inactive

Results for CCOc1cc(/C=C2/NC(=S)NC2=O)ccc1OCc1ccc([N+](=O)[O-])cc1 ?
CF NFkB inh: inactive; Peg3 prom inh: 50.8; TWEAK-Fn14 inh: inactive; KKLEB cytotox: inactive; TROY NFkB inh: inactive; HIF-2a block: inactive

How did Cc1cn([C@H]2C[C@H](O)[C@@H](CNCc3cc(Br)ccc3OCc3ccccc3)O2)c(=O)[nH]c1=O do in these assays?
CF NFkB inh: inactive; Peg3 prom inh: inactive; TWEAK-Fn14 inh: inactive; KKLEB cytotox: inactive; TROY NFkB inh: inactive; HIF-2a block: inactive

How did N/C(=N\OC(=O)c1cccc2ccccc12)c1ccccn1 do in these assays?
CF NFkB inh: inactive; Peg3 prom inh: 83; TWEAK-Fn14 inh: inactive; KKLEB cytotox: inactive; TROY NFkB inh: inactive; HIF-2a block: inactive

Results for CCCc1cc(C(=O)Nc2sc(C)c(CC)c2C#N)no1 ?
CF NFkB inh: inactive; Peg3 prom inh: inactive; TWEAK-Fn14 inh: inactive; KKLEB cytotox: inactive; TROY NFkB inh: inactive; HIF-2a block: inactive

What do the screens show for `NNC(=O)c1ccc(N2CCc3ccccc32)c([N+](=O)[O-])c1`?
CF NFkB inh: inactive; Peg3 prom inh: inactive; TWEAK-Fn14 inh: inactive; KKLEB cytotox: inactive; TROY NFkB inh: inactive; HIF-2a block: inactive

How did Cc1cccc(C(=O)NCC(c2ccco2)N(C)C)c1 (configuration not stated) do in these assays?
CF NFkB inh: inactive; Peg3 prom inh: inactive; TWEAK-Fn14 inh: inactive; KKLEB cytotox: inactive; TROY NFkB inh: inactive; HIF-2a block: inactive

What do the screens show for `C=CCOn1c(=O)c(C)[n+]([O-])c2ccccc21`?
CF NFkB inh: inactive; Peg3 prom inh: inactive; TWEAK-Fn14 inh: inactive; KKLEB cytotox: inactive; TROY NFkB inh: inactive; HIF-2a block: inactive

How did CC(C)(C)SCCNC(=O)c1ccccc1 do in these assays?
CF NFkB inh: inactive; Peg3 prom inh: inactive; TWEAK-Fn14 inh: inactive; KKLEB cytotox: inactive; TROY NFkB inh: inactive; HIF-2a block: inactive

Results for Cc1cc(C)n2nc(S(=O)(=O)N(C)c3ccccc3)nc2n1 ?
CF NFkB inh: inactive; Peg3 prom inh: inactive; TWEAK-Fn14 inh: inactive; KKLEB cytotox: inactive; TROY NFkB inh: inactive; HIF-2a block: inactive

Results for CN(C)CCCNC1=CC(=O)OC12CCCCC2 ?
CF NFkB inh: inactive; Peg3 prom inh: inactive; TWEAK-Fn14 inh: 90.4; KKLEB cytotox: inactive; HIF-2a block: inactive

How did CCCCCc1cc(=O)oc2c(C(CCN3CCN(c4ccccc4)CC3)c3ccc4c(c3)OCO4)c(OC)cc(OC)c12 (configuration not stated) do in these assays?
CF NFkB inh: inactive; Peg3 prom inh: inactive; TWEAK-Fn14 inh: inactive; KKLEB cytotox: inactive; TROY NFkB inh: inactive; HIF-2a block: inactive

High-throughput results from PubChem.
